In PubChem BioAssay one finds composite z-score and z-score data, which are given here for 15 compounds.

Active and inactive are the calls of the source. Unless noted, how the calls were made is not given here.

The test system of assay [1] is Wnt5a (protein binding on small-molecule microarray). The assay is described as follows: small molecules binding Wnt5a protein – biophysical, small-molecule microarray, 635/667 nm fluorescence, primary screen (AID 1142).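 Further: fluorescence read at 667 nm with signal to noise per printed feature.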 To be noted: 635 nm fluorescence, higher = more signal.
The nature of assay [2]: ATP-based viability of Huh7 replicon cells – cell-based, CellTiter-Glo luminescence, basal, 48 h, cytotoxicity control for HCV replication inhibitor project, primary screen (AID 1143).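 Further: Huh7 hepatoma cells carrying a hepatitis C replication reporter with no stimulus; test concentration not given here.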 To be noted: higher = more signal, called active from +8 up or from −8 down. On the technique in general: Replicon systems follow genome replication, usually without infectious particles.
Assay [3] is described as follows: Pseudomonas biofilm growth suppression – PAO1 strain, BacTiter-Glo luminescence, LB-PBS, primary screen (AID 1144). The settings on record: P. aeruginosa PAO1 biofilm, 12 h, higher = more signal.
Assay [4] can be described thus: basal CRE-LacZ reporter activity in PC12 – cell-based, unstimulated, primary screen (AID 1145). The settings on record: no forskolin, luminescence, 4.5 h, higher = more signal, called active from +8 up or from −8 down.
The nature of assay [5]: forskolin-driven CRE-LacZ activity in PC12 – cell-based, CRE-LacZ reporter, forskolin-stimulated, primary screen (AID 1146).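 Further: PC12 cells with 6xCRE LacZ reporter stimulated by forskolin 10 µM; beta-galactosidase reporter signal reflecting CREB driven transcription.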 To be noted: luminescence, 4.5 h, higher = more signal, called active from +8 up or from −8 down.
The target of assay [6] is Streptavidin (Streptomyces avidinii) (UniProt P22629). The assay can be described thus: compounds binding control protein streptavidin – biophysical, small-molecule microarray, 635/667 nm fluorescence, artefact control for SMM compound annotation, primary screen (AID 1147).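 Further: signal reflects streptavidin binding to arrayed compounds as a control protein.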 To be noted: higher = more signal.
Chain of Streptavidin (Streptomyces avidinii) (P22629 whole entry, looked up): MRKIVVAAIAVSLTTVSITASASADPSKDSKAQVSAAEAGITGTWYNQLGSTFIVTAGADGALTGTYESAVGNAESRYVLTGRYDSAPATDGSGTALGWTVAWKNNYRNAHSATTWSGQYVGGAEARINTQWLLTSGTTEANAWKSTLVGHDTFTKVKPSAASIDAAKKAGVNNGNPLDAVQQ
Assay [7] is described as follows: probe aInhba binding on compound microarray – biochemical, small-molecule microarray, 635/667 nm fluorescence, primary screen (AID 1148).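 Further: score merges 667nm spot fluorescence with signal-to-noise for antibody binding to printed compounds.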 The settings on record: higher = more signal.
The target of assay [8] is Torsin-1A (Homo sapiens) (UniProt O14656). The assay can be described thus: TOR1A wild-type binding on microarray – cell lysate, small-molecule microarray, lysate, 635/667 nm, primary screen (AID 1149). The settings on record: COS7 hTOR1A-WT lysate, 635 nm fluorescence, higher = more signal.
Chain of Torsin-1A (Homo sapiens) (O14656 whole entry, looked up): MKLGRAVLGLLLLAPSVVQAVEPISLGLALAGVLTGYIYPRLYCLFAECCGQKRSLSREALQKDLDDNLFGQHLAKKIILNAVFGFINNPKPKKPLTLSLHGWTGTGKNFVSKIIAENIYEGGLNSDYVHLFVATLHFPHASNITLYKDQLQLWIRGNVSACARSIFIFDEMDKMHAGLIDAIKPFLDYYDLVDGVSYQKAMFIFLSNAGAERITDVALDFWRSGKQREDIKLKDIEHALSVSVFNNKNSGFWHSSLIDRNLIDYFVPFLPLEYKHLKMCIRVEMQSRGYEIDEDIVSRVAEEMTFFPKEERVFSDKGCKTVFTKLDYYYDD
Assay [9] has the same target. The assay is described as follows: torsin A mutant lysate binding on microarrays – cell lysate, small-molecule microarray, COS7 lysate, 635/667 nm fluorescence, primary screen (AID 1150).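 Further: score pools 667 nm emission and signal to noise measuring lysate protein binding.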 To be noted: COS7 hTOR1A mutant lysate, 635 nm fluorescence, higher = more signal.
Assay [10] concerns Sonic hedgehog protein (Shh). The assay can be described thus: Sonic hedgehog microarray binding compounds – biochemical, small-molecule microarray, 635/667 nm fluorescence, primary screen (AID 1151).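 Further: Shh protein binding to compounds spotted on small-molecule microarray slides; score combines spot fluorescence intensity with signal-to-noise across triplicate slides.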 The settings on record: 635 nm fluorescence, higher = more signal.

With `Cc1ccccc1C(O)C1C=CC2C(=O)NC(=O)C2N1Nc1ccc(Cl)cc1Cl` (stereo not given), the composite z-score was -0.0864 in assay [1]; 0.878 in [6]; 0.319 in [7]; -0.192 in the assay with Torsin-1A (Homo sapiens) [8]; 0.244 with Torsin-1A (Homo sapiens) [9]; -0.232 in assay [10]. In addition, the z-score was -0.702 (inactive) in assay [2], -0.274 (inactive) in assay [3], 1.01 (inactive) in [4] and -0.569 (inactive) in [5].

`COCCOC(=O)N1C(=O)[C@@]2(c3cc(C#CC4(O)CCCCCC4)ccc31)[C@H](C(=O)N1CCN(c3ncccn3)CC1)[C@H]1C(=O)O[C@H](c3ccccc3)[C@H](c3ccccc3)N1[C@@H]2c1ccccc1OCCO`: the composite z-score in [1] worked out at 0.329; in assay [6] it was 0.0715; in assay [7], 0.258; in the assay with Torsin-1A (Homo sapiens) [8], 0.835; in the assay with Torsin-1A (Homo sapiens) [9], 0.577; in [10], 1.52. Besides, the z-score in assay [2] was -2.56 (inactive); in [3], 0.884 (inactive); in assay [4], 0.204 (inactive); in [5], 1.22 (inactive).

Consider `COCCOC(=O)N1C(=O)[C@@]2(c3cc(C#CCC(C(=O)OC)C(=O)OC)ccc31)[C@H](C(=O)NC[C@H](O)c1ccccc1)[C@H]1C(=O)O[C@H](c3ccccc3)[C@H](c3ccccc3)N1[C@@H]2c1ccc(O)cc1`, for which the composite z-score was 0.247 in [1]; -0.003 in [6]; -0.0509 in [7]; -0.431 in the assay with Torsin-1A (Homo sapiens) [8]; 0.413 in the assay with Torsin-1A (Homo sapiens) [9]; 0.863 in assay [10]. For the same compound, the z-score was -1.1 (inactive) in [2], -0.766 (inactive) in assay [3], -0.191 (inactive) in assay [4] and -0.221 (inactive) in assay [5].

Turning to `COC(=O)C1N=C(c2ccc(OCCCO)cc2)N(c2ccccc2)O1` (stereo not given), the composite z-score in assay [1] worked out at 0.924; in assay [6], 0.562; in [7] it was 0.308; in the assay with Torsin-1A (Homo sapiens) [8], 0.654; with Torsin-1A (Homo sapiens) [9], 0.328; in [10] it was 0.664. For the same compound, the z-score in assay [2] is 0.255 (inactive); in assay [3], -0.787 (inactive); in [4], 0.353 (inactive); in assay [5], 0.0512 (inactive).

In the case of `COc1ccc([Si](C)(C)[C@H]2[C@H](CCO)O[C@@]3(C(=O)N(Cc4ccccc4)c4ccc(N5C(=O)c6ccccc6Oc6ccccc65)cc43)[C@@H]2C)cc1`, the composite z-score was 0.147 in [1]; -0.069 in assay [6]; -0.128 in assay [7]; -0.218 with Torsin-1A (Homo sapiens) [8]; 0.102 with Torsin-1A (Homo sapiens) [9]; 0.534 in assay [10]. The z-score in assay [2] is -6.59 (inactive); in [3] it was -0.0823 (inactive); in [4], 0.324 (inactive); in [5], -0.328 (inactive).

In the case of `C=C(CCCC)C(=O)CC[C@@H](OC(=O)c1cccnc1)c1ccc(OCCO)cc1`, the composite z-score in assay [1] is 1.08; in assay [6], -0.444; in assay [7], 0.0857; with Torsin-1A (Homo sapiens) [8] it was 1.12; with Torsin-1A (Homo sapiens) [9], 0.507; in assay [10], 2.35. Further, the z-score in assay [2] was -2.32 (inactive); in [3], 0.383 (inactive); in assay [4] it was 11.5 (active); in [5], 1.62 (inactive).

With `O=C1C2C=CC(C(O)c3ccc4c(c3)OCO4)N(Nc3ccccc3)C2C(=O)N1c1ccccc1` (stereo not given), the composite z-score is 0.096 in [1]; 1.52 in [6]; 0.143 in assay [7]; -0.277 with Torsin-1A (Homo sapiens) [8]; 0.426 with Torsin-1A (Homo sapiens) [9]; 0.0743 in assay [10]. The z-score is -0.924 (inactive) in [2], -0.648 (inactive) in assay [3], 0.44 (inactive) in assay [4] and 0.993 (inactive) in [5].

With `C=CCC(OC(C)=O)[C@@H]1[C@@H](N(Cc2ccc(-c3cccc(C(F)(F)F)c3)o2)C(=O)c2ccc(C)cc2)c2cc(OCCCO)ccc2N1C(=O)Cc1ccc(OC)cc1` (stereo not given in full), the composite z-score in [1] is 0.058; in assay [6], -0.109; in assay [7], -0.128; with Torsin-1A (Homo sapiens) [8], -0.425; in the assay with Torsin-1A (Homo sapiens) [9], 0.197; in [10], 1.53. Also, the z-score in assay [2] was -0.159 (inactive); in assay [3], -0.853 (inactive); in assay [4], -0.477 (inactive); in assay [5] it was 0.514 (inactive).

For the compound `COc1cc(CO)cc(I)c1O[C@H]1C=C(C(=O)NCCO)C[C@@H](NCC2CCCCC2)[C@@H]1O`, the composite z-score in [1] is -0.042; in assay [6], 0.0581; in [7], 0.0422; in the assay with Torsin-1A (Homo sapiens) [8], -0.549; with Torsin-1A (Homo sapiens) [9], -0.262; in assay [10] it was -0.397. Moreover, the z-score in [2] is -0.731 (inactive); in assay [3], -0.893 (inactive); in assay [4] it was -0.0534 (inactive); in assay [5], -0.269 (inactive).

As to `CCN(CC)c1ccc(N2CC=CC34O[C@@H]5C=CCCOC(=O)C5[C@H]3C(=O)N(CCO)[C@@H]4C2=O)cc1` (stereo not given in full), the composite z-score in assay [1] was -0.546; in assay [6], -1.02; in assay [7], -0.163; with Torsin-1A (Homo sapiens) [8], -0.894; with Torsin-1A (Homo sapiens) [9], -1.42; in assay [10], -0.0352. Also, the z-score in assay [2] is -0.055 (inactive); in [3], -0.167 (inactive); in assay [4] it was 0.191 (inactive); in [5], 0.0371 (inactive).

For `[N-]=[N+]=NCc1ccccc1[C@@H]1OC(c2ccc(OCCCO)cc2)=N[C@]1(Cc1ccccc1N=[N+]=[N-])C(=O)N1CCCCC1`, the composite z-score in [1] was determined as 0.0032; in assay [6], 1.58; in assay [7] it was 0.329; with Torsin-1A (Homo sapiens) [8], 0.133; in the assay with Torsin-1A (Homo sapiens) [9] it was 1.31; in assay [10], 0.0257. For the same compound, the z-score in assay [2] was -1.91 (inactive); in [3], -0.166 (inactive); in assay [4], -0.753 (inactive); in assay [5], -0.189 (inactive).

On to `C=C(COC)/C(=C/C[C@@H](OC(C)=O)c1ccc(CO)o1)c1cc(C(=O)OC)ccc1OC`, for which the composite z-score was -0.0561 in [1]; -0.367 in assay [6]; -0.0933 in [7]; -0.5 with Torsin-1A (Homo sapiens) [8]; 0.666 with Torsin-1A (Homo sapiens) [9]; 1.64 in assay [10]. Further, the z-score in [2] was 0.0759 (inactive); in assay [3], -0.921 (inactive); in assay [4] it was -0.0602 (inactive); in assay [5], 1.12 (inactive).

Turning to `COCCCNC(=O)[C@@]1(c2ccc([N+](=O)[O-])cc2)CC(=O)N(CC23CC4CC(CC(C4)C2)C3)[C@@H]1c1ccc(CO)cc1I`, the composite z-score was 0.582 in assay [1]; -0.414 in assay [6]; 0.0906 in [7]; 0.676 in the assay with Torsin-1A (Homo sapiens) [8]; 0.0661 with Torsin-1A (Homo sapiens) [9]; 0.636 in assay [10]. Further, the z-score was -5.26 (inactive) in assay [2], 0.142 (inactive) in [3], -0.825 (inactive) in [4] and 0.372 (inactive) in assay [5].

For the compound `O=C1O[C@H](c2ccccc2)[C@H](c2ccccc2)N2[C@H]1[C@@H](C(=O)N1CCCCCCC1)[C@]1(C(=O)Nc3ccc(C#CC4(O)CCCCCC4)cc31)[C@H]2c1ccc(O)cc1`, the composite z-score in assay [1] was 1.19; in [6] it was 2.76; in assay [7], 1.77; in the assay with Torsin-1A (Homo sapiens) [8], 1.13; with Torsin-1A (Homo sapiens) [9], 1.49; in assay [10] it was 1.45. The z-score in [2] is -3.1 (inactive); in assay [3], -0.555 (inactive); in assay [4] it was -0.168 (inactive); in [5], -0.219 (inactive).

Turning to `O=C1[C@@H]2[C@@H](CC(COc3ccccc3)=C3[C@@H](CCc4ccccc4)OB(O)C[C@@H]32)C(=O)N1Cc1ccccc1`, the composite z-score was -0.0294 in [1]; 0.376 in assay [6]; -0.0161 in assay [7]; 0.0258 with Torsin-1A (Homo sapiens) [8]; 0.256 in the assay with Torsin-1A (Homo sapiens) [9]; 0.919 in [10]. The z-score in [2] is -1.91 (inactive); in assay [3] it was 0.132 (inactive); in assay [4], 1.94 (inactive); in assay [5] it was -1.12 (inactive).
